# According to the supplement of paper PMC7411054:
# Counter-ions that a name gives are not always drawn.
# How the values were obtained:
# Settings in all cases: treatment time: 24 h
# [1] = test system: HepG2-ACTB-RAB5A; experiment: lowest phenotypically active concentration; higher = less potent
# Method in brief: (§1)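 Cells from fifteen gene-edited reporter lines (A549, HepG2 and WPMY1) were treated for 24 h at 0.3, 1, 3 or 9 µM and imaged live, four wells per condition. Features were normalised per well to solvent control wells. A condition deviated if ≥3 of 4 wells passed the 95th percentile of control Euclidean distances and was reproducible if its median replicate Pearson correlation beat the 95th percentile of non-replicates; phenotypic activity needed both.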
# [2] = test system: HepG2-CANX-COX4; experiment: as above
# Method in brief: as §1
# [3] = test system: HepG2-TP53BP1-CLTA; experiment: as above
# Method in brief: as §1
# [4] = test system: HepG2-TUBA1B-RELA; experiment: as above
# Method in brief: as §1
# [5] = test system: WPMY1-ACTB-RAB5A; experiment: as above
# Method in brief: as §1
# [6] = test system: WPMY1-CANX-COX4; experiment: as above
# Method in brief: as §1
# [7] = test system: WPMY1-GM130-SQSTM1; experiment: as above
# Method in brief: as §1
# [8] = test system: WPMY1-TP53BP1-CLTA; experiment: as above
# Method in brief: as §1
# [9] = test system: WPMY1-TUBA1B-RELA; experiment: as above
# Method in brief: as §1
# [10] = test system: WPMY1-ACTB-RAB5A; experiment: phenotypically active (imaging signature differs from DMSO and reproducible) at any of 0.3-9 uM (binary (1 = active, 0 = inactive)); higher = active
# Method in brief: as §1
Structure (SMILES),lowest phenotypically active concentration [1] [µM],lowest phenotypically active concentration [2] [µM],lowest phenotypically active concentration [3] [µM],lowest phenotypically active concentration [4] [µM],lowest phenotypically active concentration [5] [µM],lowest phenotypically active concentration [6] [µM],lowest phenotypically active concentration [7] [µM],lowest phenotypically active concentration [8] [µM],lowest phenotypically active concentration [9] [µM],phenotypically active [10]
COc1cccc(-c2cc(F)ccc2[C@H]2Cc3nc(N)nc(C)c3C(=O)N2)n1,≤ 0.3,≤ 0.3,≤ 0.3,≤ 0.3,≤ 0.3,≤ 0.3,≤ 0.3,≤ 0.3,≤ 0.3,1 (active)
CCc1cccc(CC)c1NC(=O)N1Cc2[nH]nc(NC(=O)c3ccc(N4CCN(C)CC4)cc3)c2C1,≤ 0.3,≤ 0.3,≤ 0.3,≤ 0.3,1,1,1,1,1,1 (active)
CN(C)CC(=O)N1CCC[C@@H](n2nc(-c3ccc(Oc4ccccc4)cc3)c3c(N)ncnc32)C1,1,3,1,1,3,9,3,3,3,1 (active)
COc1cc(OC2CCN(C)CC2)ccc1Nc1ncc2c(n1)n(C1CCCC1)c(=O)n2C,3,9,9,9,9,9,9,9,9,1 (active)
O=C1Cc2c([nH]c3ccc(Br)cc23)-c2ccccc2N1 [Kenpaullone],3,1,3,1,1,1,1,1,3,1 (active)
COc1ccc(S(=O)(=O)N(CCO)c2ccccc2CN(C)C/C=C/c2ccc(Cl)cc2)cc1,9,3,9,9,9,9,9,9,9,1 (active)
COCc1c(C(C)C)nc(C(C)C)c(/C=C/[C@@H](O)C[C@@H](O)CC(=O)O)c1-c1ccc(F)cc1 [cerivastatin],≤ 0.3,≤ 0.3,≤ 0.3,≤ 0.3,≤ 0.3,≤ 0.3,≤ 0.3,≤ 0.3,≤ 0.3,1 (active)
CC(C)NCCCn1c(Sc2cc3c(cc2I)OCO3)nc2c(N)ncnc21,≤ 0.3,≤ 0.3,≤ 0.3,≤ 0.3,≤ 0.3,≤ 0.3,≤ 0.3,≤ 0.3,≤ 0.3,1 (active)
CO[C@@H]1[C@H](N(C)C(=O)c2ccccc2)C[C@H]2O[C@]1(C)n1c3ccccc3c3c4c(c5c6ccccc6n2c5c31)C(=O)NC4,≤ 0.3,≤ 0.3,≤ 0.3,≤ 0.3,≤ 0.3,≤ 0.3,1,≤ 0.3,≤ 0.3,1 (active)
CCN(CCO)CCCOc1ccc2c(Nc3cc(CC(=O)Nc4cccc(F)c4)n[nH]3)ncnc2c1 [barasertib-HQPA],≤ 0.3,≤ 0.3,≤ 0.3,≤ 0.3,≤ 0.3,≤ 0.3,≤ 0.3,≤ 0.3,≤ 0.3,1 (active)
CCCC1(CCC)CCC2(CCN(CCCN(CC)CC)C2)CC1 [Atiprimod dihydrochloride],1,1,1,≤ 0.3,1,1,1,1,1,1 (active)
CNC(=O)c1ccccc1Sc1ccc2c(/C=C/c3ccccn3)n[nH]c2c1 [Axitinib],3,3,3,3,9,9,3,3,3,1 (active)
Nc1ncnc2c1c(-c1cnc3[nH]ccc3c1)nn2C1CCCC1,1,≤ 0.3,≤ 0.3,≤ 0.3,1,1,1,≤ 0.3,1,1 (active)
Cc1c(C(=O)N2CCOc3ccc(-c4ccc(N)nc4)cc3C2)ccc(S(C)(=O)=O)c1F,3,3,9,3,3,3,3,3,9,1 (active)
O=C(CCCCSc1nc(-c2ccc(-c3ccccc3)cc2)cc(=O)[nH]1)NO,≤ 0.3,≤ 0.3,≤ 0.3,≤ 0.3,≤ 0.3,≤ 0.3,≤ 0.3,≤ 0.3,≤ 0.3,1 (active)
Cc1ccc2nc(NCCN)c3ncc(C)n3c2c1,3,3,3,3,3,3,3,3,3,1 (active)
COc1ccc(C[C@H](N)C(=O)N[C@H]2[C@@H](O)[C@H](n3cnc4c(N(C)C)ncnc43)O[C@@H]2CO)cc1 [Puromycin dihydrochloride],≤ 0.3,≤ 0.3,≤ 0.3,≤ 0.3,≤ 0.3,1,≤ 0.3,1,1,1 (active)
CC(=C/[C@@H](C)C(=O)c1ccc(N(C)C)cc1)/C=C/C(=O)NO [Trichostatin A],≤ 0.3,≤ 0.3,≤ 0.3,≤ 0.3,≤ 0.3,≤ 0.3,≤ 0.3,≤ 0.3,≤ 0.3,1 (active)
COc1cc(Br)c(Nc2nc(-c3c(C)nc4ncccn34)cs2)c(Br)c1,1,1,1,1,1,1,1,3,1,1 (active)
